Reference: the supplement of paper PMC11219838
Unmarked numbers belong to inactive results.

Each molecule was assayed on Meloidogyne hapla J2 (assay: proportion of mobile M. hapla J2 relative to DMSO control (fraction of DMSO control); higher = more viable, less nematicidal, active = 0.7 or less). Conditions: 60 µM; 5 days; temperature: 20 °C.
Method: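 DODA library (846 commercial 1,3,4- and 1,2,4-oxadiazole compounds plus commercial nematicide controls) screened at a single dose of 60 µM (0.6% DMSO) in 96-well plates, two biological replicates. Read-outs: C. elegans N2 L1 survival/reproduction score at day 6, 20 °C (0: 0-10 worms, 1: 11-20, 2: 21-50, 3: >50, 4: overgrown/starved). C. elegans daf-2 dauer, D. dipsaci and M. hapla J2 mobility at day 5, 20 °C, and P. penetrans mobility at day 5, 20 °C, each relative to DMSO controls. M. hapla egg hatching at day 12, 25 °C, relative to the mean of 8 DMSO wells on the same plate.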

SMILES	proportion of mobile M. hapla J2
O=C(CSc1nnc(-c2ccc(Cl)cc2)o1)NC1CCCCC1	0.918
Clc1cccc(-c2nc(-c3ccccc3Cl)no2)c1	0.991
Cc1ccccc1-c1noc(-c2cccc(Br)c2)n1	1.04
O=C(CSc1nnc(-c2ccccc2)o1)Nc1ccc(F)cc1F	1.03
Cc1cc(C)cc(OCc2nc(-c3cc(C)nc4ccccc34)no2)c1	1.02
COc1ccc(CC(=O)Nc2ccc(-c3noc(-c4ccc(F)cc4)n3)cc2)cc1	0.978
CCOc1ccccc1NC(=O)CSc1nnc(-c2ccco2)o1	1.01
COc1ccc(-c2noc(-c3ccc(Br)cc3)n2)cc1	1.04
Clc1cccc(-c2nc(-c3cccnc3)no2)c1	0.312 (active)
O=S(=O)(CCC(F)=C(F)F)c1ncc(Cl)s1 [fluensulfone]	0.0622 (active)
CC(Oc1ccc(C(C)(C)C)cc1)c1nc(-c2ccncc2)no1 (stereo not given)	0.856
NC(=O)COc1ccccc1-c1nc(-c2ccccc2Cl)no1	0.851
O=C(CSc1nnc(-c2ccco2)o1)Nc1ccc(Br)cn1	0.756
Cc1ccc(-c2nnc(SCc3ccccc3C#N)o2)cc1	0.937
CN(C)c1ccc(-c2nnc(SCc3ccccc3)o2)cc1	0.991
Cc1cc(C)cc(NC(=O)CSc2nnc(-c3ccccc3)o2)c1	1.04
O=C(CSc1nnc(-c2cccnc2)o1)c1ccc2ccccc2c1	0.74
Cc1cccc(OCc2nc(-c3ccc(-n4cccc4)cc3)no2)c1	1.01
CC(C)(Oc1ccc(Cl)cc1)c1nc(-c2ccncc2)no1	0.91
COc1ccc(-c2noc(CSc3nc(C)cc(C)n3)n2)cc1	0.992

SMILES	proportion of mobile M. hapla J2
COc1cccc(-c2noc(COc3ccccc3Cl)n2)c1	0.998
Cn1c(SCc2nc(-c3cccs3)no2)nnc1-c1ccco1	0.932
Cc1ccccc1-c1noc(COc2ccccc2)n1	0.764
Cc1ccc(-c2nc(C3CCCCC3)no2)cc1	1.01
COc1ccc(-c2nnc(SCC(=O)Nc3c(F)cc(F)cc3Br)o2)cc1	1.03
O=C(Nc1cccnc1)c1ccccc1-c1nc(-c2ccc(Cl)cc2)no1	0.934
Cc1ccc(-c2nnc(SCC(=O)Nc3ccccc3)o2)cc1	0.996
Fc1ccccc1OCc1nc(-c2ccc(Cl)cc2)no1	1
Brc1cccc(-c2nc(-c3ccncc3)no2)c1	0.991
CCOc1cc(-c2nc(-c3cc4ccccc4nc3OC)no2)cc(OCC)c1OCC	1.04
CCCC(=O)Nc1ccccc1-c1nc(-c2ccncc2)no1	0.99
Brc1ccccc1-c1nc(-c2ccccn2)no1	0.678 (active)
CCn1c(C)cc(C(=O)CSc2nnc(-c3ccccc3)o2)c1C	0.962
Cc1ncc2c(c1-c1noc(-c3ccccc3)n1)CCC2	0.921
Cc1ccc(NC(=O)CSc2nnc(-c3ccncc3)o2)cc1Cl	0.939
Cc1cccc(-c2noc(-c3ccc(C)c(Cl)c3)n2)c1	1.01
CSc1ccccc1-c1nc(-c2cccnc2)no1	1.07
Cc1ccccc1OCc1nc(-c2ccc(Br)cc2)no1	0.788
Clc1ccccc1OCc1nc(-c2cccs2)no1	1.06
O=C(CSc1nnc(-c2ccccc2)o1)Nc1ccc(Br)cc1F	0.992
